Experimental data from PubChem BioAssay AID977607 (Broad Institute, 2014).
Hit rate of the full screen: of about 1,500 compounds, about 460 (31%) were called active. Not shown: some 1% with an inconclusive outcome.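 The calls were made as follows: active = curve reaches 40% activation over neutral controls at an AC40 no higher than the top valid tested concentration; inconclusive = no clear call, values can overlap the other calls; inactive = signal moving opposite to the expected increase, and the rest.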 Not all results are given here. Potency and affinity values are given separately.

Experiment: activators of glucose-dependent insulin secretion, dose response, cell-based, INS-1E, Gaussia luciferase, luminescence, cherry-pick, set 2 (AID 977607);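 also: 0% = median of the plate neutral control wells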
Conditions: INS-1E GLuc insulin secretion reporter, 2-3 h, hits give high values; at 35 µM, 100% = signal doubled over neutral wells unless noted

Max activation, inactive:
CN(Cc1ccccc1)C(=S)NC(=O)c1ccc(-c2ccccc2)cc1 -29.1% [at 3.8 µM, 100% = signal doubled over neutral wells], COc1cc(NC(=O)c2c(-c3ccccc3Cl)noc2C)c2ncccc2c1 -28.8% [at 11 µM, 100% = signal doubled over neutral wells], Cc1cccnc1NC(=O)c1ccc(S(=O)(=O)N2CCCCC2)cc1 -21.1% [at 3.8 µM, 100% = signal doubled over neutral wells], CC1CC(C)CN(CC(O)COCc2ccccc2F)C1 (stereo not given) -21.2% [at 0.0016 µM, 100% = signal doubled over neutral wells], COc1ccc(OC)c(N(CC(=O)NN=C2CCN(C)CC2)S(=O)(=O)c2ccccc2)c1 -25.4% [at 0.135 µM, 100% = signal doubled over neutral wells], CC(NC(=O)C1CCCN1S(=O)(=O)c1ccc2c(c1)n(C)c(=O)c(=O)n2C)c1ccccc1 (stereo not given) -14.2% [at 0.015 µM, 100% = signal doubled over neutral wells], c1cc2c(cc1CN1CCN(C3CCCCCC3)CC1)OCO2 -12.6% [at 0.135 µM, 100% = signal doubled over neutral wells], Cc1cc(S(=O)(=O)NCc2cccnc2)ccc1F -23% [at 3.8 µM, 100% = signal doubled over neutral wells], COC(=O)c1sc2ccccc2c1NC(=O)c1cccs1 -14.7% [at 0.046 µM, 100% = signal doubled over neutral wells], O=C(Nc1nonc1NC(=O)c1cccs1)c1cccs1 -48.2%, Cc1ccc(NC(=O)c2cccs2)cc1NC(=O)c1ccccc1Cl 18.8% [at 1.2 µM, 100% = signal doubled over neutral wells], Cc1cc(C)nc(NC(=O)c2ccc(Cl)cc2Cl)n1 -21.7% [at 0.135 µM, 100% = signal doubled over neutral wells], CCCCNC(=O)c1ccccc1NC(=O)C1=C(C)OCCS1 -8.81% [at 0.005 µM, 100% = signal doubled over neutral wells], CCOC(=O)c1nc(NCc2cccnc2)c2ccccc2n1 -21% [at 1.2 µM, 100% = signal doubled over neutral wells], O=C(O)CCCC(=O)N1CCN(c2nc(-c3ccccc3)c3ccccc3n2)CC1 16.9% [at 0.42 µM, 100% = signal doubled over neutral wells], O=C(Nc1ccccc1N1CCOCC1)C1=NN(c2ccccc2)C(=O)CC1 16.2%, CS(=O)(=O)N1CCN(c2ccccc2NC(=O)c2ccco2)CC1 22.3%, CC1(C(=O)NCC2CCCCC2)CCN1CCc1ccccc1 (stereo not given) -18.8% [at 0.0016 µM, 100% = signal doubled over neutral wells], CC(C)(C)OC(=O)N1CCCN(C(=O)c2ccc(Cl)cc2)CC1 -21.4% [at 0.135 µM, 100% = signal doubled over neutral wells], CN1CCN(C(=O)c2cccc(-c3cnc4cnc(-c5ccccc5Oc5ccccc5)cn34)c2)CC1 -43%, N#CN=CN1CC=C(c2ccc(Cl)cc2)CC1 30.6% [at 3.8 µM, 100% = signal doubled over neutral wells], CC1=NN(C(N)=S)C(=O)C1N=Nc1ccccc1C (stereo not given) -15.4%, Cc1cc(C)n(-c2nc(NCCN(C)C)c3c4c(sc3n2)CCCC4)n1 22.9%, O=C(Cn1[nH]c(=O)c2ccccc2c1=O)OCC(=O)c1ccc(F)cc1 -10.7% [at 0.046 µM, 100% = signal doubled over neutral wells], CC(=O)Nc1nc(CC(C)C)cc(-c2ccco2)c1C#N -15.6% [at 0.135 µM, 100% = signal doubled over neutral wells], CCOC(=O)c1sc2ncn(/N=C/c3cccnc3)c(=O)c2c1C -22.4% [at 0.0016 µM, 100% = signal doubled over neutral wells], Cc1cccc(C)c1NC(=O)NC1CCc2ccccc21 (stereo not given) -27.2%, Cc1noc(C)c1NC(=O)N(C)C[C@H]1Oc2c(NC(=O)C3CCCCC3)cccc2C(=O)N([C@H](C)CO)C[C@@H]1C -26.4% [at 0.015 µM, 100% = signal doubled over neutral wells], COc1ccc(C(=O)c2cnc[nH]2)cc1OC -12% [at 0.015 µM, 100% = signal doubled over neutral wells], CCC(c1nnnn1-c1ccc2c(c1)OCCO2)N1CCc2ccccc2C1 (stereo not given) 36.8% [at 1.2 µM, 100% = signal doubled over neutral wells], COc1ccc(N2CC(NS(=O)(=O)c3cccs3)CC2=O)cc1OC (stereo not given) -12.7% [at 11 µM, 100% = signal doubled over neutral wells], COc1ccc(-c2nc(CCNC(=O)c3ccco3)cs2)cc1OC 53% [at 0.015 µM, 100% = signal doubled over neutral wells], COc1ccc(C2=NN(C(=O)c3ccco3)C(c3ccco3)C2)cc1OC (stereo not given) 9.84% [at 0.42 µM, 100% = signal doubled over neutral wells], COc1ccc2c(c1)[C@@]1(OCCC=C[C@H]1C)C(=O)N2CC1CC1 15.8% [at 11 µM, 100% = signal doubled over neutral wells], O=C(NNC(=O)c1cc2cc3ccccc3nc2s1)c1cccc(C(F)(F)F)c1 -20.1% [at 0.015 µM, 100% = signal doubled over neutral wells]
